Results filed as inconclusive are left out. Active and inactive are the calls of the source. Calls come from the whole dose curve; as a rule, active = well fitted curve in the direction sought with a large enough effect; inconclusive = small, poorly fitted or top-dose-only effect, or another doubt; inactive = no such curve, though single readings can be large; an effect the other way counts as inactive or inconclusive.
Assays:
[1] = qHTS of pediatric cancer cell lines to identify multiple opportunities for drug repurposing: Primary screen for MG 63 (6-TG R) cells (AID 1347105); note: nearly all actives have a fitted effect of over 50% in size
In short: (§1)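 500-1,000 cells/well; 5 h pre-incubation 37 °C/5% CO2; compound pinned; 48 h; CellTiter-Glo, 15 min RT; luminescence. MIPE 11-pt from 0.78 nM, NPC 8-pt from 0.59 nM final. Bortezomib 2.3 µM final as positive control.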

[2] = qHTS of pediatric cancer cell lines to identify multiple opportunities for drug repurposing: Primary screen for control Hh wild type fibroblast cells (AID 1347106); note: nearly all actives have a fitted effect of over 55% in size
In short: (§2)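 Viability after 48 h compound treatment at 37C, 500-1,000 cells/well, read as ATP luminescence with CellTiter-Glo. Primary screens used 11-point (MIPE, 0.78 nM-46 µM) or 8-point (NPC, 0.59 nM-46 µM) final concentrations; follow-up screens used 11-point dilutions.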

[3] = qHTS of pediatric cancer cell lines to identify multiple opportunities for drug repurposing: Primary screen for Rh41 cells (AID 1347108); note: nearly all actives have a fitted effect of over 70% in size
In short: as §1

[4] = qHTS of pediatric cancer cell lines to identify multiple opportunities for drug repurposing: Confirmatory screen for NB1643 cells (AID 1347109); note: nearly all actives have a fitted effect of over 45% in size
In short: as §2

[5] = qHTS of pediatric cancer cell lines to identify multiple opportunities for drug repurposing: Confirmatory screen for A673 cells (AID 1347110); note: nearly all actives have a fitted effect of over 65% in size
In short: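 Viability was read as ATP luminescence (CellTiter-Glo) after 48 h of compound exposure at 37 C in A673 cells seeded at 500-1,000/well. Titrations reached 46 uM final, with 11 points in the confirmatory screen. Concentration-response curves were fitted directly.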

[6] = qHTS of pediatric cancer cell lines to identify multiple opportunities for drug repurposing: Confirmatory screen for SK-N-MC cells (AID 1347111);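 note: cells exposed to compound for 48 h before the readout; nearly all actives have a fitted effect of over 70% in size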
In short: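 SK-N-MC cells at 500-1,000 cells/well in growth media were pre-incubated 5 h, then exposed to compounds at 11-point dilutions for 48 h at 37 degrees C, 5% CO2. Viability was read as CellTiter-Glo luminescence.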

[7] = qHTS of pediatric cancer cell lines to identify multiple opportunities for drug repurposing: Confirmatory screen for BT-12 cells (AID 1347112); note: nearly all actives have a fitted effect of over 55% in size
In short: as §2

[8] = qHTS of pediatric cancer cell lines to identify multiple opportunities for drug repurposing: Confirmatory screen for LAN-5 cells (AID 1347113); note: nearly all actives have a fitted effect of over 65% in size
In short: as §2

[9] = qHTS of pediatric cancer cell lines to identify multiple opportunities for drug repurposing: Confirmatory screen for DAOY cells (AID 1347114); note: nearly all actives have a fitted effect of over 65% in size
In short: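 Viability measured as metabolically active cells via CellTiter-Glo luminescence following 48 hours of compound exposure, 11-point dilutions in confirmatory testing. 500-1,000 cells/well plated 5 hours before dosing; controls were DMSO and 2.3 µM bortezomib.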

Measured: Potency
Potency is the fitted concentration of half-maximal effect.

CCOc1ccccc1OCCNC(C)Cc1ccc(OC)c(S(N)(=O)=O)c1 (centres undefined)
inactive: [1] | [2] | [3]

COCCn1c2c([n+](Cc3cnccn3)c1C)C(=O)c1ccccc1C2=O
active: [1] 187 nM | [2] 264 nM | [3] 46.9 nM | [4] 208 nM | [5] 16.5 nM | [6] 9.3 nM | [7] 9.3 nM | [8] 5.9 nM | [9] 41.4 nM

CCCCc1nc2cc(C=CC(=O)NO)ccc2n1CCN(CC)CC
active: [1] 3720 nM | [2] 16600 nM | [3] 935 nM | [4] 1310 nM | [5] 2080 nM | [6] 1040 nM | [7] 4140 nM | [8] 1040 nM | [9] 2330 nM

CC(C)[C@H](C(=O)Nc1ccc(C(=O)NO)cc1)c1ccccc1
active: [1] 2960 nM | [2] 16600 nM | [3] 1180 nM | [4] 585 nM | [5] 1040 nM | [6] 465 nM | [7] 9270 nM | [8] 827 nM | [9] 2330 nM

COCCOc1ccc2c(c1)ncn2-c1ccc2cccc(N3CCC(N)CC3)c2n1
inactive: [2]
active: [1] 29600 nM | [3] 23500 nM

Cc1cn(-c2cc(NC(=O)c3ccc(C)c(Nc4nccc(-c5cccnc5)n4)c3)cc(C(F)(F)F)c2)cn1
active: [4] 18500 nM | [5] 20800 nM | [8] 18500 nM
not listed: [9]
inactive: all other assays above

C=C1C(=CC=C2CCCC3(C)[C@@H]([C@H](C)C=CC=CC(O)(CC)CC)CC[C@@H]23)C[C@@H](O)C[C@@H]1O (some centres undefined)
inactive: [1] | [2]
active: [3] 18700 nM

— PubChem BioAssay (NCATS)
